Screening data as filed in PubChem.
Hits are enriched below; roughly 7.3% of the tested compounds scored in any of these assays.
VACV Venus inh: qHTS for Stage-Specific Inhibitors of Vaccinia Orthopoxvirus: Venus Reporter Primary qHTS; Potency, µM (highest dose often 36.5 µM), for the others: at the top dose activity change, negative = inhibition, hits mostly inhibitors; 330,000 tested, 0.46% active; AID 720580, 2013; Vaccinia virus Venus reporter expression, fluorescence; calls by dose curve; tested in A549 cells; note: potency is the fitted concentration of half-maximal effect; nearly all actives have a fitted effect of over 30% in size
HCMV antiviral: qHTS Assay for inhibitors of the human cytomegalovirus (HCMV); HFF cells, HCMV-luciferase reporter, 72 h; active compounds read low; activity change, negative = inhibition, % at 57.5 µM; 410,000 tested, 4.5% active; AID 1259415, 2018; in the data active = activity change below about -60%; inconclusive = no clear call, values can overlap the other calls; inactive = above about -39%
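Compounds were evaluated in HFFs infected with an HCMV luciferase reporter virus (MOI 1 PFU/cell). Luciferase in lysates collected 72 h post infection served as the replication measure.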
VACV mCherry inh: qHTS for Stage-Specific Inhibitors of Vaccinia Orthopoxvirus: mCherry Reporter Primary qHTS; Vaccinia virus mCherry reporter infection, fluorescence; Potency, µM (titrated, usually from 36.5 µM), without a hit: at the top dose activity change, negative = inhibition, most hits filed as inhibitors; 310,000 tested, 0.63% active; AID 720579, 2013; calls by dose curve; tested in A549 cells; note: potency is the fitted concentration of half-maximal effect; nearly all actives have a fitted effect of over 35% in size
HCV inhibitor: qHTS Assay for Inhibitors of Hepatitis C Virus (HCV); Huh7.5.1 HCVcc-Cre infection, luciferase reporter, 44 h; Potency, µM (highest dose often 41.8 µM), inactives show at the highest dose activity change, negative = inhibition, usual class: inhibitors; 340,000 tested, 3.4% active; AID 651820, 2012; active = well fitted inhibition curve with a large enough effect; inconclusive = small, poorly fitted or top-dose-only effect, or another doubt; inactive = no such curve, though single readings can be large or run the other way; note: potency is the fitted concentration of half-maximal effect
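Infectious HCV cell culture screen: compound-treated cells (1,000/well, pre-plated 4 h) are infected with HCVcc-Cre at roughly 0.5 moi and grown 44 h. Infection is quantified by luciferase signal after 15 min substrate incubation at room temperature.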
FMDV antiviral: High Throughput Screening for Foot and Mouth Disease Virus Antivirals; FMDV antiviral cell-based qHTS; Potency, µM (titrated, usually from 57.9 µM), for the others: at the top dose activity change, negative = inhibition, usual class: inhibitors; 410,000 tested, 1.2% active; AID 1159524, 2015; calls by dose curve; tested in HEK293T cells; note: read-out not given here; potency is the fitted concentration of half-maximal effect; nearly all actives have a fitted effect of over 45% in size
Starred values were filed as active, the others as inactive; i = inactive; ? = inconclusive; . = no result given; ! = a repeat was not active; [ ] = another dose, or the depositor's remark. % is set by controls: 0 for no effect and ±100 for the full control effect.

SMILES | VACV Venus inh | HCMV antiviral | VACV mCherry inh | HCV inhibitor | FMDV antiviral
CCN(CC)c1cc2c(cc1F)c(=O)c(S(=O)(=O)c1ccc(OC)cc1)cn2CC | -5.5%[7.34 µM] | ? | -7.1%[7.34 µM] | . | -0.8%
COc1ccc(CC(=O)NNC2=Nc3cccc4cccc2c34)cc1OC | . | -0.3 | . | -17.0% | 29.5%
COc1ccc(-c2csc3ncnc(N4CCN(S(=O)(=O)c5cccc(C(F)(F)F)c5)CC4)c23)cc1 | -0.3% | ? | -13.3% | ? | -16.9%
O=C(Cn1ncc(Cl)c(Cl)c1=O)N1CCOCC1 | ? | -99.0* | ? | ? | 0.0%
CCOC(=O)C1(CCOc2ccccc2)CCN(Cc2cccc(OC)c2OC)CC1 | -15.4% | -3.0 | -5.2% | 28.2µM* | ?
COC(=O)c1ccccc1NC(=S)NC(NC(=O)COc1ccccc1)C(Cl)(Cl)Cl (configuration not stated) | -6.7% | -102.2* | -18.3% | 0.1% | 7.2%
Cc1nc2scc(-c3ccccc3)c2c(=O)n1N=C1C=CC(=O)C=C1 | -7.3% | ? | -14.9% | ? | 28.2µM*
COc1ccccc1CNC(=O)c1cccc(NC(=O)N2CCSc3ncccc32)c1 | -8.3% | 0.0 | -6.1% | . | 0.0%
S=C(NCc1ccccc1)Nc1cccc2ccccc12 | -11.0% | ? | ? | 10µM* | 27.2%
CCOC(=O)N1CCN(Cc2nc3cc(NC(=O)c4cccc(C)c4)ccc3n2C(C)C)CC1 | ? | -94.4* | ? | . | ?
c1ccc(-c2c[n+]3c(n2-c2ccccc2)CCC3)cc1 | . | -37.1 | . | ? | ?
Cc1onc(-c2ccccc2[N+](=O)[O-])c1-c1ccccc1[N+](=O)[O-] | . | -8.3 | . | . | .
Cn1cc(/C=N/n2cnc3sc4c(c3c2=O)CCCC4)c2ccccc21 | . | 29.6 | . | ? | 10.0%
Cc1cccc2cc3c(N)c(C#N)sc3nc12 | -7.9% | -63.5* | 3.5% | ? | 10.6%
CCN1CCN(c2ccccc2NC(=O)c2ccc(-n3cccn3)cc2)CC1 | . | 49.5 | . | -4.8% | -11.6%
CCCOc1ccc(NC(=O)CC2C(=O)N(c3ccc(C)cc3)C(=O)N2C2CCCC2)cc1 (configuration not stated) | -10.4% | 31.5 | -23.8% | . | 11.6%
COc1ccc2cc(CN(C(=O)c3cc(C)nn3C)C3CC3)c(-c3ccc(Cl)cc3)nc2c1 | -15.1% | . | i | . | -18.9%
CCOC(=O)c1c2c(n(-c3ccc(OC)cc3)c1C)C(=O)C(=O)c1ccccc1-2 | 4.47µM* | . | 2.82µM* | 7.94µM* | 12.6µM*
CN(C)C(=O)NC1c2ccccc2-c2ccccc21 | . | -31.1 | . | -10.4% | -10.1%
CNC[C@@H](CC1CCCCC1)NC[C@H](CC(C)C)NCCc1cccc(C(F)(F)F)c1 | ? | -98.6* | 14.1µM* | ? | ?
CN(C)c1nc(C=C(C#N)C#N)c(Cl)n1-c1ccc(F)cc1 | ? | -97.5* | ? | ? | 14.1µM*
O=C(Cc1ccc(Br)cc1)Nc1cccc(S(=O)(=O)N2CCCCC2)c1 | ? | -0.8 | -27.4% | . | -3.5%
COc1ccc(/C=C/C(=O)Nc2ccc(C)c(S(=O)(=O)N3CCOCC3)c2)cc1 | ? | -95.1* | ? | 2.82µM* | ?
CC1(C)Oc2ccc3ccc(=O)oc3c2/C(=C/Nc2ccc(O)cc2)C1=O | ? | -84.6* | -29.6% | ? | ?
CNc1nc(N2CCCN(C)CC2)nc2cc(OC)c(OC)cc12 | -9.9% | . | -14.0% | . | .
SMILES | VACV Venus inh | HCMV antiviral | VACV mCherry inh | HCV inhibitor | FMDV antiviral
CCCCCOc1ccc(/C=C/c2c([N+](=O)[O-])c(=O)n(C)c(=O)n2C)cc1 | -5.8% | -93.6* | -6.4% | -15.6% | ?
O=C(c1cc(C(F)(F)F)cc(C(F)(F)F)c1)N1CCC2(CCCN(c3ncccn3)C2)CC1 | . | . | . | . | -16.3%
CCOC(=O)C1(CCOc2ccccc2)CCN(Cc2cccc(OCCO)c2)CC1 | -9.0% | 61.8 | -16.9% | -23.2% | ?
CCCCN1C(=O)C(CC(=O)NCc2ccco2)CC(C(=O)N2CCOCC2)=C1C (configuration not stated) | -13.0% | 19.3 | i | . | -25.5%
CC(=O)Nc1cccc(NS(=O)(=O)Cc2ccc(Cl)cc2)c1 | -8.0% | -66.0* | -22.2% | -2.0% | 3.1%
CCOc1ccc(OCc2cccc(C(=O)N3CCOCC3)c2)cc1 | . | 152.5 | . | -21.5% | -1.0%
COc1cc(NC(=O)CSc2ncccc2C(=O)OC(C)C)cc(OC)c1 | -15.1% | -108.4*! | -16.6% | ? | -25.4%
O=C(NCCNCC(O)COc1ccc(O)cc1)N1CCOCC1 (configuration not stated) | -19.0% | 25.5 | i | 0.316µM* | -16.3%
CC1=C(C#N)C(=O)NC(=O)/C1=C\c1ccc(-c2cc(C)c(C)cc2[N+](=O)[O-])o1 | -12.3% | 25.1 | -0.6% | 16.6% | ?
O=C(NN=C(Cc1ccccc1)Cc1ccccc1)c1ccccc1O | -18.4% | -39.2 | ? | 4.2% | -1.8%
C[C@H]1CN([C@@H](C)CO)C(=O)CCCn2cc(nn2)CO[C@@H]1CN(C)C(=O)Nc1ccc(-c2cccs2)cc1 | -7.7% | -12.3 | 3.7% | . | -6.7%
CCOC(=O)N1CCN(Cc2cc(Cl)c3cccnc3c2O)CC1 | ? | -92.1* | ? | 3.98µM* | -24.1%
COc1cccc(OCc2cc(/C=N/Nc3ccc(C(=O)O)cc3)ccc2OC)c1 | 5.2%[7.34 µM] | 8.6 | ? | 0.1% | 0.891µM*
CCn1c2ccccc2c2cc(NC(=O)CN(C)CC(=O)Nc3ccc(N4CCOCC4)cc3)ccc21 | . | ? | . | 11.2µM* | -19.9%
Nc1ccc2[nH]ncc2c1 | -13.2% | -61.3* | i | -11.3%[8.37 µM] | -17.4%
CCOCC(=O)N1CCN(c2cccc(Cl)c2)CC1 | -5.2% | ? | -10.3% | -0.5% | -6.3%
COCCNC(=S)N/N=C(\C)c1ccc(OC)cc1 | -12.0% | -21.4 | -10.1% | 2.4% | -28.6%
COc1cccc(CC2(CO)CCCN(Cc3[nH]c4ccc(C)cc4c3C)C2)c1 (configuration not stated) | ? | -12.1 | 11.2µM* | ? | 7.0%
Cc1ccc(Nc2nc(N3CCOCC3)c3ccccc3n2)cc1 | ? | -32.0 | -4.3%[1.46 µM] | ? | ?
OC(C1=CC(=Cc2ccncc2)c2ccccc21)c1ccncc1 (configuration not stated) | -14.3% | 48.5 | -24.5% | 11.2µM* | ?
COc1ccc(-c2noc3ccccc23)cc1 | . | 3.6 | . | . | .
CCN(C(=O)c1ccc(NC(=O)Cc2ccccc2)cc1)c1ccccc1 | -11.8% | -67.1* | -22.3% | -9.5% | -17.8%
CCOC(=O)C1(CCOc2ccccc2)CCN(Cc2cccc(-n3cccn3)c2)CC1 | . | -39.1 | . | 12.6µM* | ?
